Screening results from PubChem.
Shown are actives, neighbours in structure and some others; about 5.3% of the full set was active somewhere.
JMJD2A Tudor inh: JMJD2A Tudor domain (human) inhibition. O75164. AlphaScreen JMJD2A-Tudor / H3K4me3 peptide binding. Potency, µM (highest dose often 114 µM), most hits filed as inhibitors. 4.4% of 390,000 active; further: nearly all actives have a fitted effect of over 50% in size
BAZ2B block: BAZ2B (human) inhibition; Potency, µM (top dose mostly 114 µM), most hits filed as inhibitors; 4.4% of 360,000 active; AlphaScreen BAZ2B-H3K14Ac peptide displacement; Q9UIF8; further: nearly all actives have a fitted effect of over 60% in size
Target sequence (Q9UIF8 whole entry, looked up): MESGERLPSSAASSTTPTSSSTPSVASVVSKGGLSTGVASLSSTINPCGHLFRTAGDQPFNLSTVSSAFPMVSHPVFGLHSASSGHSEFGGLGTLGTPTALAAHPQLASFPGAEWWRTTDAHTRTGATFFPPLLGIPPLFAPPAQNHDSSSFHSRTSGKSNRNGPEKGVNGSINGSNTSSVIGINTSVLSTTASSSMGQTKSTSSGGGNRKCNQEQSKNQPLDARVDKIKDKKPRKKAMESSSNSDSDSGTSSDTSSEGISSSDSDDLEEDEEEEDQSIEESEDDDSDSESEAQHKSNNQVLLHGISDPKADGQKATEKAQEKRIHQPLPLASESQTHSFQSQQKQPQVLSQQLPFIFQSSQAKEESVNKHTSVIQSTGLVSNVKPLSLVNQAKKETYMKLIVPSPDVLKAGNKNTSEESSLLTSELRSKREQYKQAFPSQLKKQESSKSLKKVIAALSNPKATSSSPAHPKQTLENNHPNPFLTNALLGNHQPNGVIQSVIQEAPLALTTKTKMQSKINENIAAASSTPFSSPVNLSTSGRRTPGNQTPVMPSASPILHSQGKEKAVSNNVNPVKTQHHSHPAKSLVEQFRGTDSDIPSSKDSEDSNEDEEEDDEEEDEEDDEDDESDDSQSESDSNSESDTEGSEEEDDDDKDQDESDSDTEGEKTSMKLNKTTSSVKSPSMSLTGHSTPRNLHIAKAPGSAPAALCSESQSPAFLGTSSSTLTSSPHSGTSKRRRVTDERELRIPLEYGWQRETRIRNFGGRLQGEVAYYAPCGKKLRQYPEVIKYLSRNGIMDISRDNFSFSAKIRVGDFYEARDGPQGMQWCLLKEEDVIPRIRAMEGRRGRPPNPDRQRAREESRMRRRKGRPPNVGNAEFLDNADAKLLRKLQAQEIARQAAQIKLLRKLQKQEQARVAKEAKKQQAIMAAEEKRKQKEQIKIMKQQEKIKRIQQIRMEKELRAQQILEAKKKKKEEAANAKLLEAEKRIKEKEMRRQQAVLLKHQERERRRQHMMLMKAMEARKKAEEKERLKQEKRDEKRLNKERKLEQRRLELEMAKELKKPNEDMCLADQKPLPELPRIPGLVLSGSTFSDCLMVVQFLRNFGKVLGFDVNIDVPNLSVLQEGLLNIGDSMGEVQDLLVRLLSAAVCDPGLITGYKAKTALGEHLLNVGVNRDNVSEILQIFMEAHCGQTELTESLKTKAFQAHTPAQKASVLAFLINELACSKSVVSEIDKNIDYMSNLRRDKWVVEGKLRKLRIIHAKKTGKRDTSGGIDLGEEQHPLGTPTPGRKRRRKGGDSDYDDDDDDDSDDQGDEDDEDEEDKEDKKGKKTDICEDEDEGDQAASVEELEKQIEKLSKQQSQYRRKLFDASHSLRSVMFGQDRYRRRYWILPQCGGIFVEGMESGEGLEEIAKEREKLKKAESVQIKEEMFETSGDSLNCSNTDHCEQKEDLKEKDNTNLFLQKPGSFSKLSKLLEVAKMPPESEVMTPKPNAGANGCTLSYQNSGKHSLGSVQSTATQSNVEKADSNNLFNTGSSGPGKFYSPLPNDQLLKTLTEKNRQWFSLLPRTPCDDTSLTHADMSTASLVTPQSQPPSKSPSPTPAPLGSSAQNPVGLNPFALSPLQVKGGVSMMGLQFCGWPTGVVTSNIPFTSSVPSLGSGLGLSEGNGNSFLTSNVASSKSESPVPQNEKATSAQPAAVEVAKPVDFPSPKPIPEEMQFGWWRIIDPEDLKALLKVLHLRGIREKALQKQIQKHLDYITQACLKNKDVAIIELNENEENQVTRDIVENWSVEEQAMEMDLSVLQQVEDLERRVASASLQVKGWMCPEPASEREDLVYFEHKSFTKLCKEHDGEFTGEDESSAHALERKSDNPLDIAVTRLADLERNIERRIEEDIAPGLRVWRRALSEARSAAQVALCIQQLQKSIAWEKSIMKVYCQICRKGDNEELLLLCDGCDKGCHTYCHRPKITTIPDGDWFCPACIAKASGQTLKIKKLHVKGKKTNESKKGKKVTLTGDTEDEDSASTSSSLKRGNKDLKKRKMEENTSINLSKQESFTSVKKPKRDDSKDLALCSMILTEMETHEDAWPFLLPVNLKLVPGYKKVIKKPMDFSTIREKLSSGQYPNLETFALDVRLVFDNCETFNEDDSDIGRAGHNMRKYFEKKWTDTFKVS
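Multi-concentration screen (max 110 uM) measuring displacement of acetylated histone H3 peptide from BAZ2B by AlphaScreen, using 50 nM protein, 50 nM peptide and 10 ug/mL streptavidin donor plus Ni-chelate acceptor beads.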
CtBP-E1A inh: inhibitors of CtBP/E1A interaction; AlphaScreen GST-E1A/His-CtBP binding, 1536-well; stronger effect = lower value; activity change, % (no concentration beside the values); 0.49% of 340,000 active; AID 651724; in the data active means activity change below about -65%; inconclusive means mostly about -30% to -63%
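Steps: dispense buffer (Tris pH 8.0, NaCl 300 mM, TCEP 1 mM, BSA, Tween 20); add 5X protein mix (GST-E1A, His-CtBP, 125 nM each); pin 23 nL compound; 2 h at 37 °C, dark; add 5X beads (50 ug/mL); 1 h; read.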
HP1b chromo inh: HP1-beta chromodomain-methylated histone interaction inhibition; Potency, µM (highest dose often 114 µM), actives largely listed as inhibitors; 0.56% of 390,000 active; P83916; AlphaScreen HP1-beta / biotin-H3K9me3 peptide binding; further: nearly all actives have a fitted effect of over 70% in size
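AlphaScreen: HP1-beta (50 nM) preformed 30 min with biotin-H3(1-18)K9me3 peptide (50 nM) in PBS pH 7.4, 0.01% Tween-20. Compound added for 30 min at RT, then streptavidin donor/nickel chelate acceptor beads (10 ug/mL) for 30 min.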
Six1-Eya2 inh: inhibitors of human Six1/Eya2 interaction; Q15475+O00167; AlphaScreen GST-Six1/His-Eya2 binding, biochemical; stronger effect = lower value; activity change, % (test concentration not listed); 0.56% of 360,000 active; AID 651725; in the data active means activity change below about -65%; inconclusive means mostly about -30% to -63%
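GST-Six1 + His-Eya2 (5X stock: 250/500 nM); Tris pH 8.0, 300 mM NaCl, 0.05% BSA, 0.02% Tween 20; GSH donor/Ni acceptor beads; 1 h 37 °C dark; AlphaScreen readout.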
TDP1 inh: TDP1 (human) enzyme inhibition; Q9NUW8; recombinant TDP1, AlphaScreen DNA substrate cleavage; Potency, µM (highest dose often 130 µM), most hits filed as inhibitors; 0.28% of 350,000 active; further: nearly all actives have a fitted effect of over 40% in size
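AlphaScreen read-out: signal falls as enzyme removes the 3' tyrosine-FITC from a 5'-biotinylated DNA oligo (15 nM, 5 min, RT). Enzyme was E. coli-made recombinant Tdp1 at 1 nM, exposed to compound for 15 min beforehand; beads 10 ug/ml, 10 min.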
A number is an active result; i = inactive; ? = inconclusive; nt = no result given; ! = not active in a repeat; [ ] = dose if it differs, or a comment. Unless noted, the call rests on the fitted dose curve; in most records, active means well fitted inhibition curve with a large enough effect; inconclusive means small, poorly fitted or top-dose-only effect; inactive means no such curve, though single readings can be large or run the other way.

SMILES	JMJD2A Tudor inh	BAZ2B block	CtBP-E1A inh	HP1b chromo inh	Six1-Eya2 inh	TDP1 inh
CC(=O)C(Sc1nc(N(C)C)nc(N(C)C)n1)C(=O)Nc1ccccc1 (stereo unspecified)	i	i	i	i	i	i
O=C(O)c1ncc(Cl)c(Cl)c1Cl	50µM!	i	i	i	i	i
O=C(COC(=O)CSc1cccc2cccc(Cl)c12)Nc1ncc(C(F)(F)F)cc1Cl	i	50µM	i	i	i	i
C#CCOCCOCCOCCNc1nc(N2CCOCC2)nc(N2CCN(C(=O)[C@H](CCCCN)n3cc([C@@H](N)C(C)CC)nn3)CC2)n1 (stereo partly specified)	i	i	i	i	i	i
COc1ccccc1/C=C/C=N\N1CCN(Cc2ccccc2Cl)CC1	20µM	40µM	i	?	?	i
COc1ccc(/C=C2/C(=O)N(c3ccccc3)N=C2C)cc1Br	18µM	13µM	i	22µM	i	nt
COc1cc(/C=N/NC(=O)c2nonc2C)ccc1O	i	i	i	i	i	i
Cc1cccc(C(=O)Nc2cc3c(cc2N2CCCCC2)n(C)c(=O)c(=O)n3C)c1	i	i	nt	i	nt	i[12.3 µM]
CCOC(=O)c1c(C)oc2nc(C)nc(NCC3CCN(Cc4ccc(Cl)cc4)CC3)c12	i	i	nt	i	nt	i
N#Cc1ccccc1S(=O)(=O)N1CCN(CC(O)c2ccccc2)CC1 (stereo unspecified)	2.24µM	50.1µM	i	44.7µM	i	i
CCc1ccc(NC(=O)CSc2nc(-c3ccccc3)no2)cc1	i	i	nt	i	nt	i
CCC(=O)N1c2ccccc2CC1C(=O)NCCc1ccccc1OC (stereo unspecified)	i	i	nt	i	nt	i
CCCN(C(=O)Cn1nc(Cc2cccnc2)c2ccccc2c1=O)c1ccc(C(C)C)cc1	?	?	nt	i	nt	i
N#Cc1ccccc1S(=O)(=O)N1CCN(CC(O)COc2ccccc2F)CC1 (stereo unspecified)	3.16µM	28.2µM	i	?	i	nt
Cc1ccc(Nc2nc(N/N=C/c3c[nH]c4ccccc34)nc(N3CCOCC3)n2)cc1	45µM	45µM	i	i	i	i
COc1cccc(OC)c1C(=O)N1CCN(Cc2ccc3c(c2)OCO3)CC1	5µM	50µM	i	45µM	i	nt
COC(=O)[C@H]1[C@H]2C[C@@H]3c4[nH]c5cc(OC)ccc5c4CCN3C[C@H]2C[C@@H](OC(=O)c2ccc(N)cc2)[C@@H]1OC	?	40µM	i	i	?	i
O=C(Nc1ccc2oc(-c3cccc4c(Br)cccc34)nc2c1)c1ccc(Br)cc1	i	i	nt	i	nt	i[12.3 µM]
COc1cc(-c2n[nH]c(=S)n2/N=C/c2cccn2C)cc(OC)c1OC	1.3µM	?	i	?	i	nt
Cc1nnc(N/N=C\c2ccc(-c3cccc(C(=O)O)c3)o2)n1N	25µM	79µM	i	i	?	50µM
O=C(Cn1c2ncccc2c(=O)n1-c1ccccc1)Nc1ccc(F)c(F)c1	i	i	nt	i	nt	i
COc1ccccc1NC(=O)c1cc2c(n(-c3ccc(C)cc3)c1=O)CC(C)(C)CC2=O	i	i	nt	i	nt	nt
Cc1ccc(N2CCN(C(=O)CCS(=O)(=O)c3cc4c(cc3Cl)NC(=O)CO4)CC2)c(C)c1	i	i	nt	i	nt	i
Cc1ccc(C(=O)CCS(=O)(=O)c2ccc(Br)cc2)cc1	i	i	i	i	i	i
CCN(CC)S(=O)(=O)c1ccc(C(=O)OCC(=O)NCc2ccco2)cc1	?	50µM	i	i	i	i
SMILES	JMJD2A Tudor inh	BAZ2B block	CtBP-E1A inh	HP1b chromo inh	Six1-Eya2 inh	TDP1 inh
O=[N+]([O-])c1cc(-n2cccc2)ccc1N1CCOCC1	50.1µM	35.5µM	i	70.8µM	?	i
CCN1/C(=C/C=C/C=C/C=C/c2sc3ccccc3[n+]2CC)Sc2ccccc21	20µM	39.8µM	i	?	i	nt
CC(=C/c1ccccc1)/C=N/n1c(C)n[nH]c1=S	31.6µM	i	nt	i	i	i
O=C(O)C1C2C=CC(C2)C1C(=O)Nc1ccc2c(c1)OCCO2 (stereo unspecified)	i	i	i	i	i	i
COc1ccc(CNC(=O)c2cnc3sc(N4CCOCC4)nn3c2=O)cc1	i	i	nt	i	nt	i
Oc1ccc2ccccc2c1CNc1ccc(Br)cc1	?	39.8µM	i	i	i	nt
COc1cc(C(=O)NCC(c2ccco2)S(=O)(=O)c2cccs2)cc(OC)c1OC (stereo unspecified)	i	i	nt	i	nt	i
C=CCOC(=O)C(C(C)=O)C(NC(=O)OC)c1cccs1 (stereo unspecified)	nt	nt	nt	nt	nt	i[21 µM]
Cc1ccc(NC(=O)Cn2c(=O)n(CCCCC(=O)NCCc3ccccc3)c(=O)c3ccccc32)c(C)c1	i	i	nt	i	nt	i
Cc1ccccc1NC(=O)CCc1c(C)nc2c(c1C)c(=O)n(C)c(=O)n2C	i	i	nt	i	nt	i
COc1cccc(CNC(=O)c2ccc3c(c2)nc2n3CCC(C)C2)c1 (stereo unspecified)	i	i	nt	i	nt	i
CNC(=S)N(CCc1c(C)[nH]c2ccc(C)cc12)Cc1ccc(OC)c(OC)c1	?	32µM	i	i	i	i
CCCn1c(SCC(=O)NCc2ccc(F)cc2)n[nH]c1=O	45µM	i	i	i	i	i
COc1ccc([N+](=O)[O-])cc1NC(=O)/C=C/C(=O)O	i	i	i	i	i	i
COc1ccccc1-c1nnc(NC(=O)c2ccc(S(=O)(=O)N3CCOCC3)cc2)o1	79µM	i	i	i	i	i
CO[C@H]1C=CO[C@@]2(C)Oc3c(C)c(O)c4c(O)c(c(C=NN5CCN(C)CC5)c(O)c4c3C2=O)NC(=O)C(C)=CC=C[C@H](C)[C@H](O)[C@@H](C)[C@@H](O)[C@@H](C)[C@H](OC(C)=O)[C@@H]1C	?	45µM	i	i	i	i
CCCn1c(=N)c(C(=O)NC(C)c2ccccc2)cc2c(=O)n3ccccc3nc21 (stereo unspecified)	i	i	nt	i	nt	i
